Measured values as given in the OligoGym collection.

Target: ABCD4
Test: pooled miR-30 sensor sort-seq; sequence = guide strand
Conditions: shRNA
Note: reference of the scale not given here.

Sequence | sensor-assay potency score (higher = more potent)
TAGAAGAGTCGGGCAAAGGAGA | -1.06
ATCGGCAGAACCTGAGTCGGGG | -0.759
TCGATCTTCGCTGTCAGTCCTC | -0.221

Target: ABCG2
Test: as above
Conditions: shRNA

Sequence | sensor-assay potency score (higher = more potent)
TATAATACTTGGTAACATCCTC | 0.377
TTTAAAGTCTTCTTCTCTGTTT | -0.358
TGAGATTGACCAACAGACCTGA | 0.275
TTGAAGACTGTGATCTTCTTCT | 0.497
TTACCAAATATTCTTCGCCAGT | -1.15
TTTGTCTCTTTGTAGAAGGAGG | -1.31
TAACTCTTGAATGACCCTGTTA | -0.548
TAATATTTCTTTCTCAACTGGT | 0.563
TTCTATGAGTGGCTTATCCTGC | -0.526
TACGACTGTGACAATGATCTGA | 0.524
AACATCATCTTGTACCACGTAA | -0.468
TTCAGCTTTTGTCTCTTTGTAG | -0.298
